Compounds with a hit are over-represented: about 2.3% of the library has one in this group of screens.
VDR inhibitor = vitamin D3 receptor (human) inhibition | AID 504847 | VDR-SRC2-3 peptide fluorescence polarization, 2 h | hit rate 0.93% among 400,000 | Potency, µM, for the others: max response, negative = inhibition, usual class: inhibitors | P11473; further: potency means the concentration at half of the fitted maximal effect; on the % scale 0 is the no-effect control and ±100 the full control effect
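The screen uses fluorescence polarization to detect compounds that interfere with recruitment of the SRC2-3 coactivator peptide to VDR; plates are read after 2 h at room temperature.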
Coupling enz = counter-screen for Giardia aldolase inhibitors: coupling enzyme system; coupling enzyme system counterscreen, AmpLite Red fluorescence; activity change, negative = inhibition, % at 58.2 µM, hits read low; hit rate 0.67% among 290,000; in the data active means activity change below about -30%; further: on the % scale 0 is the no-effect control and ±100 the full control effect
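Counterscreen of the coupled detection system alone, without aldolase: glyceraldehyde-3-phosphate coupling enzymes plus AmpLite Red readout. Compounds at 57.5 uM final, 10 min RT preincubation, 20 min RT reaction, fluorescence 525/598 nm.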
JMJD2E inh = blocks human JMJD2E demethylase activity; B2RXH2; JMJD2E catalytic domain, FDH-coupled NADH fluorescence (FDH is formaldehyde dehydrogenase); Potency, µM (doses to about 57.1 µM), without a hit: top-dose activity change, negative = inhibition, usual class: inhibitors; hit rate 1.6% among 230,000; AID 2147; active means well fitted inhibition curve with a large enough effect, not every such curve was filed as active; inconclusive means small, poorly fitted or top-dose-only effect, or another doubt; inactive means no such curve, though single readings can be large or run the other way;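 further: potency means the concentration at half of the fitted maximal effect; 0% = wells with enzyme and -100% = buffer wells without enzyme; nearly all actives have a fitted effect of over 50% in size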
Target sequence (B2RXH2 1-337 limits assumed): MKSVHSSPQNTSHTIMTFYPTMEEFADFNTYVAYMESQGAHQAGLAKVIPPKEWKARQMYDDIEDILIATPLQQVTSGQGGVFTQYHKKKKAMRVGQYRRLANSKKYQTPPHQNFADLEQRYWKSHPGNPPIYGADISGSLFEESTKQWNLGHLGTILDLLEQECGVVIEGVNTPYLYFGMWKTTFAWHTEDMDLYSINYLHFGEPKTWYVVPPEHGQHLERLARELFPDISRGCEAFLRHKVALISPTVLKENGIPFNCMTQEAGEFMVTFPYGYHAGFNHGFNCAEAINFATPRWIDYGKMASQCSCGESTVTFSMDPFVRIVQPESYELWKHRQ
HTT ATP protect = protects HTT-Q103 PC12 cells, measured by ATP. PC12 HTT-Q103 induced, cytoprotection, ATP luminescence, 40 h. Potency, µM (titrated, usually from 56.4 µM), for the others: cytoprotection (ATP increase), usual class: activators. hit rate 0.14% among 230,000. AID 1471; further: potency means the concentration at half of the fitted maximal effect; % of control where 0% means no effect; nearly all actives have a fitted effect of over 45% in size
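Quantitative HTS on tebufenozide-induced (100 nM) PC12 cells expressing HTTQ103 exon 1–GFP; compounds tested as a concentration series; survival measured via cellular ATP.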
HTT aggregate = inhibitors of mutant huntingtin aggregate formation in PC12 cells; PC12 HttQ103-GFP aggregates, Acumen cytometry, 40 h; hit rate 1.1% among 220,000; Potency, µM (highest dose often 46.1 µM), without a hit: at the highest dose activity change, negative = inhibition, actives largely listed as inhibitors; further: potency means the concentration at half of the fitted maximal effect; on the % scale 0 is the no-effect control and ±100 the full control effect; nearly all actives have a fitted effect of over 60% in size
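Steps: seed 1500 PC12 HTTQ103-GFP cells/well; add tebufenozide, 100 nM final; add compound titration; add ATPLite reagent; quantify GFP aggregates by laser scanning cytometry.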
GoLoco inh red = RGS12 GoLoco-Gai1 interaction inhibition; Gai1:RGS12 GoLoco peptide FP, rhodamine, 10 min; AID 880; P63096; Potency, µM (doses to about 61.6 µM), inactives show top-dose activity, negative = inhibition, usual class: inhibitors; hit rate 0.44% among 230,000; active means well fitted inhibition curve with a large enough effect, not every such curve was filed as active; inactive means no such curve, though single readings can be large or run the other way; further: potency means the concentration at half of the fitted maximal effect; on the % scale 0 is the no-effect control and ±100 the full control effect; nearly all actives have a fitted effect of over 30% in size
Target sequence (P63096 whole entry, looked up): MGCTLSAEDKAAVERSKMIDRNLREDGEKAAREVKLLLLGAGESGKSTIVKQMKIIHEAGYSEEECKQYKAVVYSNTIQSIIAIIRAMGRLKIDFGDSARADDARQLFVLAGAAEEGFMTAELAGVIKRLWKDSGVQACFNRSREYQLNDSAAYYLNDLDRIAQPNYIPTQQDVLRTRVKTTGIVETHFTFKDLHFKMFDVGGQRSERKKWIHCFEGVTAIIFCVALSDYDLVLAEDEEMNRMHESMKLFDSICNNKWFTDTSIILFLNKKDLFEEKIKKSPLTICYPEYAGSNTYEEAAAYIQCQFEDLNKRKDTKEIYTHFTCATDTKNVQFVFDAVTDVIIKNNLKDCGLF
The depositor's hits bear a star; ? = inconclusive; / = not tested or not shown; [ ] = dose if it differs, or a comment. Unless noted, the call rests on the fitted dose curve; in most records, active means well fitted curve in the direction sought with a large enough effect; inconclusive means small, poorly fitted or top-dose-only effect, or another doubt; inactive means no such curve, though single readings can be large; an effect the other way counts as inactive or inconclusive.

SMILES	VDR inhibitor	Coupling enz	JMJD2E inh	HTT ATP protect	HTT aggregate	GoLoco inh red
COC(=O)[C@@]1(Cc2ccc(OC)cc2)[C@@H]2C(=CC(=O)[C@H]2CC(=O)C(=O)N2CCCC2)CN1C(=O)c1ccccc1	89.1µM*	-3.6	-1.2%	7.08µM*	?	2.4%
COc1cccc(/C=N/n2c(-c3n[nH]c4c3CCC4)n[nH]c2=S)c1O	-4.7%	-3.8	31.6µM*	-20.0%[10 µM]	-11.6%	-1.5%
CC(C)=CCC1=C(OCC(=O)O)C(=O)c2ccccc2C1=O	?	-45.3*	14.1µM*	-28.2%[10 µM]	-16.2%[9.22 µM]	-9.6%[14.2 µM]
O=C(/C=C/c1c(F)cccc1Cl)c1ccc(O)cc1	79.4µM*	4.0	3.3%	13.6%[10 µM]	-5.4%[9.22 µM]	-5.0%
CCc1cc(C(=O)c2ccccc2OC)c(N)s1	-17.2%	-4.4	0.7%	5.0%	-3.4%	-6.7%
N#C/C(=C/c1ccc(Sc2nc3ccccc3[nH]2)o1)c1ccccc1F	-5.2%	-5.9	?	-33.7%	11.2µM*	16.5%
C/C(=N/NS(=O)(=O)c1cccc([N+](=O)[O-])c1)c1ccncc1	28.2µM*	/	/	/	/	/
CC(C)(C)c1ccc(S(=O)(=O)NCCc2ccncc2)cc1	-7.7%	4.5	-1.2%	-18.4%	22.4µM*	4.7%
CCCC(C)NC(=O)Cc1ccc(S(=O)(=O)N2CCOCC2)s1 (centres undefined)	-6.6%	/	/	/	/	/
Oc1ccc2ccccc2c1/C=N/c1nccs1	-3.2%	/	-9.6%	-2.8%	20.1%	-11.5%
O=C1c2cccc3cccc(c23)C(=O)N1c1nccs1	10.9%	-0.7	-16.7%	-13.6%	-19.6%	12.9%
CCSc1oc(-c2cccs2)nc1S(=O)(=O)c1ccccc1	-18.8%	-5.1	-2.0%	-7.1%[10 µM]	12.6µM*	49.5%
O=C(NCc1ccc2[nH]c3c(c2c1)CCCC3)N1CCOCC1	/	-53.1*	?	3.7%	7.1%	3.7%
Oc1ccccc1/C=N/NC(=S)NC1CC2C=CC1C2 (centres undefined)	16.3%	3.5	25.1µM*	-10.6%[10 µM]	2.4%[9.22 µM]	10.4%
Cc1ccc(CNC(=O)c2cccc(NC(=O)N3CCSc4ncccc43)c2)cc1	-8.8%	/	/	/	/	/
Oc1ccccc1C=NNC(=S)Nc1ccc(F)cc1	10.6%	/	/	/	/	/
COc1ccc(/C=C/C(=O)c2ccc(C(=O)/C=C/c3ccc(OC)c(OC)c3)cc2)cc1OC	-17.5%	-0.9	/	/	/	/
CN(NS(=O)(=O)c1ccc(Cl)cc1)c1nc(C(F)(F)F)nc2ccccc12	9.6%	8.1	3.0%	-55.9%	10µM*	7.7%
O=C(Nc1nc(-c2ccccn2)cs1)c1ccc(F)c(S(=O)(=O)N2CCOCC2)c1	89.1µM*	/	/	/	/	/
Cc1nn2c(-c3cccc(NC(=O)c4ccccc4)c3)nnc2c2ccccc12	-4.5%	/	/	/	/	/
CO[C@@H]1COC(=O)[C@H]2CCCN2C(=O)[C@@H](C)COC(=O)[C@H](COCc2ccccc2)NC(=O)C/C=C\[C@H]1C	/	0.5	/	9.8%[10 µM]	/	/
CCS(=O)(=O)c1c([N+](=O)[O-])ncn1C	-15.9%	-0.9	-1.4%	/	3.55µM*	179.6%
CCOC(=O)C(=Cc1cc(=O)c(OC)co1)C(=O)OCC	39.8µM*	0.7	-7.7%	/	-6.0%	-33.4%
CCOC(=O)C1Nc2ccc(C(=O)O)cc2C2C=CCC12 (centres undefined)	15.8µM*	-12.9	/	/	/	/
CCOC(=O)c1csc(NC(=O)CSc2nnnn2-c2ccc(OC)cc2)n1	1.4%	1.9	-3.1%	2.5%[10 µM]	?	6.7%
SMILES	VDR inhibitor	Coupling enz	JMJD2E inh	HTT ATP protect	HTT aggregate	GoLoco inh red
O=[N+]([O-])c1ccc(CSc2nnc(Cc3ccccc3)o2)cc1	4.7%	1.0	8.4%	-5.2%[10 µM]	-13.7%[9.22 µM]	180.4%
CC(C)(C)c1ccc(S(=O)(=O)/C=C/C#N)cc1	6.31µM*	/	0.5%	/	/	4.6%
Cc1nc2ccccc2n1CCC(=O)O	-7.9%	-0.5	1.4%	-8.5%[10 µM]	-1.7%	11.1%
Cc1ccc(CNC(=O)c2cn(C3CCCCC3)c(=O)c3c2c2ccccc2n3C)o1	79.4µM*	-8.2	?	-13.0%	1.6%[9.22 µM]	-7.9%
Cc1sc(NC(=O)c2ccco2)c(C(c2cccnc2)N2CCN(CCO)CC2)c1C (centres undefined)	1.1%	3.4	1.3%	-3.7%	-20.2%	-5.1%
O=C(C[C@H]1C[C@H](C(=O)N2CCOCC2)[C@@]2(CCC3CCCC3)c3[nH]c4cc(-c5ccco5)ccc4c3CCN2C1=O)NCc1ccco1	-23.9%	/	/	/	/	/
COC(=O)C(C(C)C)N1CC(=O)c2ccccc2S1(=O)=O (centres undefined)	-21.9%	-1.5	/	/	/	/
COc1ccccc1NS(=O)(=O)c1cc(NC(=O)c2sccc2C)ccc1N1CCOCC1	-11.7%	0.6	-22.2%	17.8%[10 µM]	26.5%[9.22 µM]	9.3%
Nc1ccc(/C=C/C(=O)c2cccs2)cc1	-12.9%	-2.8	-3.8%	10.5%[10 µM]	0.3%[9.22 µM]	50.0%
C/C(=C\C(=O)c1cccnc1)Nc1ccc(O)cc1	-3.7%	-21.4	?	-19.5%	-1.7%	-2.4%
Cc1ccccc1CNC(=O)c1ccccc1C(=O)O	11.7%	-3.4	6.9%	/	0.0089µM*	8.9%
O=Cc1cn(-c2ccccc2)nc1-c1ccc(F)cc1	-2.7%	5.1	/	/	/	/
Cc1nc(N)c(C#N)c(-c2ccc3c(c2)OCO3)c1C	-15.6%	-0.9	/	/	/	/
Cc1ccc(C)c(NC(=O)CSc2nc3c([nH]c4ccccc43)c(=O)n2-c2ccc(F)cc2)c1	4.4%	/	/	/	/	/
CCC(CC)c1nnc(NC(=O)CS(=O)(=O)c2ccc(C)cc2)s1	44.7µM*	4.2	/	/	/	/
O=C(CNC1=NCCC1)c1ccc(Cl)cc1	18.2%	-35.9*	-7.0%	30.0%[10 µM]	?	6.1%
Cc1cc2nc3c(=O)[nH]c(=O)nc-3n(CC(O)C(O)C(O)COP(=O)(O)O)c2cc1C (centres undefined)	-17.0%	-18.9	/	10.5%	?	15.8µM*
Oc1ccc(Nc2nc(-c3ccc(Cl)cc3)nc3ccccc23)cc1	0.1%	/	/	/	/	/
C[n+]1cccc2ccc3c(c21)OC(N)=C(C#N)C3c1ccccc1 (centres undefined)	-17.3%	-19.4	15.8µM*	-12.6%[10 µM]	?	-20.0%
CC(C)c1ccc(S(=O)(=O)/N=C2/C=C(Sc3ncn[nH]3)C(=O)c3ccccc32)cc1	10µM*	-91.8*	0.6%	-98.5%[10 µM]	3.55µM*	-40.0%
Cc1cccc[n+]1C1C(c2ccc([N+](=O)[O-])cc2)C(C#N)=C(C(=C=[N-])C#N)NC1(O)C1CC1 (centres undefined)	-16.2%	-1.5	12.6µM*	-94.1%[10 µM]	?	-7.5%
CCOC(=O)C1CCN(C2=C(NS(=O)(=O)c3ccc(Br)cc3)C(=O)c3ccccc3C2=O)CC1	?	-33.4*	/	/	/	/
O=C(Cn1c(=O)n(Cc2ccccc2)c(=O)c2sc3ccccc3c21)Nc1ccc(F)cc1	-13.7%	/	/	/	/	/

From PubChem
